Source: PubChem BioAssay (National Center for Advancing Translational Sciences (NCATS))
G9a block – blocks human histone lysine methyltransferase G9a; G9a H3K9 monomethylation, AlphaScreen, 2 h; hit rate 8.8% among 350,000; Potency, µM (titrated, usually from 102 µM), usual class: inhibitors; AID 504332; Q96KQ7; also: nearly all actives have a fitted effect of over 75% in size
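Chemiluminescent proximity detection of H3K9 monomethylation, read after 10 min bead incubation in the dark. Reaction: 20 nM G9a, 500 nM biotin-H3K9 peptide, 20 uM SAM cofactor, 2 h, room temperature, following 15 min enzyme-compound preincubation.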
JMJD2A Tudor – inhibitors of human JMJD2A Tudor domain. O75164. AlphaScreen JMJD2A-Tudor / H3K4me3 peptide binding. Potency, µM (series often up to 114 µM), usual class: inhibitors. hit rate 4.4% among 390,000. AID 504339; also: nearly all actives have a fitted effect of over 50% in size
L3MBTL1 block – L3MBTL1 (human) inhibition | hit rate 0.66% among 230,000 | Potency, µM (titrated, usually from 57.1 µM), most hits filed as inhibitors | AlphaScreen L3MBTL1–H3K9me1 peptide binding; also: nearly all actives have a fitted effect of over 60% in size
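L3MBTL1 (50 nM) pre-complexed 30 min with biotinylated H3(1-15)K9me1 peptide (75 nM), then compounds added for 30 min at room temperature; AlphaScreen streptavidin donor/nickel chelate acceptor beads (10 ug/mL final) read after 30 min dark incubation.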
BAZ2B block – BAZ2B (human) inhibition; AlphaScreen BAZ2B-H3K14Ac peptide displacement; Potency, µM (doses to about 114 µM), actives largely listed as inhibitors; hit rate 4.4% among 360,000; AID 504333; also: nearly all actives have a fitted effect of over 60% in size
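In this displacement format the biotinylated H3(5-23) peptide acetylated at Lys14 serves as ligand at 50 nM, with BAZ2B at 50 nM in PBS pH 7.4 containing 0.01% Tween-20. Donor and acceptor beads are 10 ug/mL final.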
HP1b binding inh – HP1-beta chromodomain-methylated histone interaction inhibition; Potency, µM (doses to about 114 µM), usual class: inhibitors; AlphaScreen HP1-beta / biotin-H3K9me3 peptide binding; hit rate 0.56% among 390,000; AID 540317; also: nearly all actives have a fitted effect of over 70% in size
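HP1-beta protein (50 nM final) preincubated 30 min at room temperature with biotinylated H3(1-18)K9me3 peptide (50 nM) in PBS pH 7.4, 0.01% Tween-20, then compound added for 30 min. AlphaScreen streptavidin donor/nickel chelate acceptor beads (10 ug/mL final), 30 min dark, luminescence read.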
Of the large screens only hits and unclear results are named; the others gave an inactive call. Shown are actives, neighbours in structure and some others; about 11% of the full set was active somewhere. Calls follow the shape of the dose curve; as a rule, active = well fitted inhibition curve with a large enough effect; inconclusive = small, poorly fitted or top-dose-only effect; inactive = no such curve, though single readings can be large or run the other way.

Cc1sc2ncnc(Nc3ccc(N4CCOCC4)cc3)c2c1-c1ccccc1	G9a block 28µM, JMJD2A Tudor 35µM, BAZ2B block inconclusive
O=C1CC[C@H](C(=O)N[C@@H]2C[C@H]2c2ccccc2)N1	none (no result: JMJD2A Tudor, L3MBTL1 block, BAZ2B block, HP1b binding inh)
N#Cc1c(NC(=O)CS(=O)(=O)c2ccc(Cl)cc2)sc2c1CCCCC2	none (no result: L3MBTL1 block)
Cc1nc(NC(=O)C23CC4CC(CC(C4)C2)C3)sc1Cc1ccc2c(c1)OCO2	G9a block 35µM, JMJD2A Tudor inconclusive
Cn1c(SCc2ccc(F)cc2)nnc1-c1ccccn1	JMJD2A Tudor inconclusive, BAZ2B block 50.1µM
Cc1ccc2nc(CN3CCN(S(=O)(=O)c4ccc(F)cc4)CC3)oc2c1	none (no result: L3MBTL1 block)
Cc1ccccc1CNC1CCCCC1	none
COc1cc2ccccc2cc1C(=O)NC(=S)Nc1ccc(C(=O)O)cc1	G9a block inconclusive, JMJD2A Tudor 50µM, BAZ2B block 50µM (no result: L3MBTL1 block)
OCCC1CN(CCCn2cccn2)CCN1C1CCCCC1 (stereo not given)	none (no result: G9a block)
S=C1NC2(CCCCC2)NN1c1ccccc1	G9a block 14µM, BAZ2B block 79µM
COCC(=O)Nc1ccc(S(=O)(=O)NCC2CCCO2)cc1 (stereo not given)	none
Cc1n[nH]c(=O)c2c(NC(=O)COC(=O)c3cc(F)cc(F)c3)oc(C)c12	G9a block 44.7µM
N#Cc1ccc(CSc2nc3c(c(=O)[nH]2)CCCC3)cc1	G9a block inconclusive (no result: L3MBTL1 block)
CN(CC(=O)Nc1n[nH]c(=S)s1)S(=O)(=O)c1cccc2cccnc12	G9a block 1.6µM, JMJD2A Tudor 3.5µM, BAZ2B block inconclusive, HP1b binding inh inconclusive (no result: L3MBTL1 block)
CCOC(=O)C(N)CSC1CC(=O)N(c2ccc(C(=O)OC)cc2)C1=O (stereo not given)	G9a block 8.9µM, JMJD2A Tudor inconclusive
Cc1c(C)c2cc(Cl)c(O)c(CN3CCCCC3)c2oc1=O	none (no result: L3MBTL1 block)
CCn1nc(CC(C)C)cc1C(=O)N1CCCC(Nc2ccc(F)cc2)C1 (stereo not given)	none (no result: L3MBTL1 block)
c1ccc(CN(CCN(Cc2ccccn2)Cc2ccccn2)Cc2ccccn2)nc1	none (no result: JMJD2A Tudor, L3MBTL1 block, BAZ2B block, HP1b binding inh)
CCOc1ccc(C2C(C(=O)c3ccco3)=C(O)C(=O)N2CCN2CCOCC2)cc1OCC (stereo not given)	G9a block 39.8µM (no result: L3MBTL1 block)
CCOC(=O)c1cccc(NC(=O)c2cn(-c3cccc(OC)c3)c(=O)c3ccccc23)c1	G9a block 10µM (no result: L3MBTL1 block)
COC(=O)c1sc2nc3c(cc2c1N)COC(C)(C)C3	G9a block 50.1µM (no result: L3MBTL1 block)
